Results taken from PubChem BioAssay (NCI).
About 83,000 compounds went through this panel and 20% of them were active in at least one assay; those are over-represented in the sample as a whole.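 Each cell line was grown in a 96-well plate and treated with one concentration of compound for 48 hours. Values below 10 were considered active.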 A number with no mark means an inactive call. Active and inactive are the calls of the source.

Tests used:
Assay in all cases: NCI-60 one-dose screen, 48 h (100 = growth as untreated, 0 = no growth, -100 = all killed)
Settings in all cases: 10 µM unless noted
[1] = test system: NCI-H23 lung
[2] = test system: NCI-H226 lung
[3] = test system: NCI-H322M lung
[4] = test system: HOP-62 NSCLC
[5] = test system: NCI-H460 lung
[6] = test system: HOP-92 NSCLC
[7] = test system: NCI-H522 lung
[8] = test system: A549/ATCC NSCLC
[9] = test system: 786-0 renal
[10] = test system: COLO 205 colon
[11] = test system: DU-145 prostate
[12] = test system: K-562 leukemia
[13] = test system: MALME-3M melanoma
[14] = test system: MDA-MB-231 breast
[15] = test system: SF-268 CNS
[16] = test system: SF-295 CNS
[17] = test system: SF-539 CNS
[18] = test system: UACC-257 melanoma
[19] = test system: M14 melanoma

O=C(O)CCCCCCCCCCCCCCC(=O)O
growth [1]: 103%
growth [2]: 85.3%
growth [3]: 100%
growth [4]: 99.1%
growth [5]: 110%
growth [6]: 85.1%
growth [7]: 89.6%
growth [8]: 90.5%
growth [9]: 102%
growth [10]: 108%
growth [11]: 106%
growth [12]: 109%
growth [13]: 101%
growth [14]: 98.2%
growth [15]: 98.9%
growth [16]: 101%
growth [17]: 105%
growth [18]: 95.6%
growth [19]: 107%

COc1ccc(Nn2c(SCC(=O)Nc3nc(-c4ccc(Cl)cc4)cs3)nc(C)c2C)cc1
growth [1]: 31.9%
growth [2]: 60.5%
growth [3]: 112%
growth [4]: 100%
growth [5]: 39.3%
growth [6]: 38.6%
growth [7]: 66.2%
growth [8]: 44%
growth [9]: 59.5%
growth [10]: 77.5%
growth [11]: 79.6%
growth [12]: 26.9%
growth [13]: 99.1%
growth [14]: 79.7%
growth [15]: 66.1%
growth [16]: 43.9%
growth [17]: 79.1%
growth [18]: 48.9%
growth [19]: 62.5%

O=C(/C=C\c1ccc(OCCCCCC[P+](c2ccccc2)(c2ccccc2)c2ccccc2)cc1)c1ccc2c(c1)OCCO2
growth [1]: 3.95% (active)
growth [2]: -0.25% (active)
growth [3]: 22.3%
growth [4]: -21.8% (active)
growth [5]: -12.4% (active)
growth [6]: -29.2% (active)
growth [7]: -6.94% (active)
growth [8]: 12.1%
growth [9]: 5.76% (active)
growth [10]: -58.6% (active)
growth [11]: 6.93% (active)
growth [12]: 2.43% (active)
growth [13]: -15.3% (active)
growth [14]: 2.28% (active)
growth [15]: -4.06% (active)
growth [16]: -17.4% (active)
growth [17]: 3.93% (active)
growth [18]: -5.23% (active)
growth [19]: -3.09% (active)

COc1ccc(C(=O)c2cc3c(N)c(C(=O)Nc4cccc(OC)c4)sc3nc2C)cc1
growth [1]: 33.8%
growth [2]: 68%
growth [3]: 58.7%
growth [4]: 41.5%
growth [5]: 7.07% (active)
growth [6]: 85.3%
growth [7]: -16% (active)
growth [8]: 25.3%
growth [9]: 50.7%
growth [10]: -3.22% (active)
growth [11]: 16.2%
growth [12]: 8.3% (active)
growth [13]: 55.6%
growth [14]: 15.5%
growth [15]: 39%
growth [16]: 24.2%
growth [17]: -16.3% (active)
growth [18]: 71.3%
growth [19]: 13.1%

Cc1cc(NC(=O)c2cnc(N3CCN(CCOCCOCCOCCOCCC(=O)N[C@H](C(=O)N4C[C@H](O)C[C@H]4C(=O)N[C@@H](C)c4ccc(-c5scnc5C)cc4)C(C)(C)C)CC3)cn2)c2ncccc2c1
growth [1]: 4.34% (active)
growth [2]: 1.46% (active)
growth [3]: 35.6%
growth [4]: 4.92% (active)
growth [5]: 7.54% (active)
growth [6]: 4.9% (active)
growth [7]: -15.6% (active)
growth [8]: 66.7%
growth [9]: 29.9%
growth [10]: 47.1%
growth [11]: 35%
growth [12]: 6.65% (active)
growth [13]: -31.7% (active)
growth [14]: -61.6% (active)
growth [15]: 8.05% (active)
growth [16]: -14.9% (active)
growth [17]: -75.5% (active)
growth [18]: -5.78% (active)
growth [19]: -33.7% (active)

COc1ccc(C(=O)c2cc3c(N)c(C(=O)Nc4cccc5ccccc45)sc3nc2C)cc1
growth [1]: 30.7%
growth [2]: 47.4%
growth [3]: 51.4%
growth [4]: 30.2%
growth [5]: 3.06% (active)
growth [6]: 44.5%
growth [7]: -28.8% (active)
growth [8]: 17.6%
growth [9]: 31.6%
growth [10]: -37.7% (active)
growth [11]: 9.48% (active)
growth [12]: 7.36% (active)
growth [13]: 55%
growth [14]: 15.7%
growth [15]: 29.1%
growth [16]: 19.7%
growth [17]: -9.85% (active)
growth [18]: 55.8%
growth [19]: 11.6%

CCN(CC)CCCC(Nc1c2ccc(Cl)cc2nc2ccc(OC)cc12)c1ccc(Cl)cc1 (configuration not stated)
growth [1]: 62.1%
growth [2]: 37%
growth [3]: -17.1% (active)
growth [4]: 25.4%
growth [5]: -69.2% (active)
growth [6]: 7.29% (active)
growth [7]: -68.7% (active)
growth [8]: -42.5% (active)
growth [9]: -84% (active)
growth [10]: -73.8% (active)
growth [11]: 23.8%
growth [12]: -58.2% (active)
growth [13]: -82.3% (active)
growth [14]: -59.1% (active)
growth [15]: 14.2%
growth [16]: -85.7% (active)
growth [17]: -90.9% (active)
growth [18]: -86.7% (active)
growth [19]: -89% (active)

O=S(=O)(c1cccc(NC2=Nc3cccc4cccc2c34)c1)N1CCCC1
growth [1]: 60.8%
growth [2]: 62.3%
growth [3]: 80.1%
growth [4]: 91.5%
growth [5]: 50.7%
growth [6]: -3.41% (active)
growth [7]: 75.3%
growth [8]: 66.3%
growth [9]: 82.9%
growth [10]: 95.6%
growth [11]: 90.4%
growth [12]: 19.3%
growth [13]: 64.1%
growth [14]: 77.1%
growth [15]: 79.1%
growth [16]: 59%
growth [17]: 74.9%
growth [18]: 64.9%
growth [19]: 69.5%

COc1ccc(C(=O)c2cc3c(N)c(C(=O)Nc4ccc(Cl)cc4)sc3nc2C)cc1
growth [1]: 89.7%
growth [2]: 57.1%
growth [3]: 87.1%
growth [4]: 37.5%
growth [5]: 68.4%
growth [6]: 78.2%
growth [7]: 43.8%
growth [8]: 77.1%
growth [9]: 81.6%
growth [10]: 85.8%
growth [11]: 90.1%
growth [12]: 31.1%
growth [13]: 58.7%
growth [14]: 81.2%
growth [15]: 56.4%
growth [16]: 89.3%
growth [17]: 71.9%
growth [18]: 77.3%
growth [19]: 61.5%

Brc1ccc(C2CC(c3cccc(Nc4ccncc4)c3)=NN2c2ccccc2)cc1 (configuration not stated)
growth [1]: 85.6%
growth [2]: 95%
growth [3]: 87.3%
growth [4]: 77.2%
growth [5]: 0.717% (active)
growth [6]: 62.5%
growth [7]: 87.4%
growth [8]: 54.7%
growth [9]: 90.2%
growth [10]: 0.175% (active)
growth [11]: 88.7%
growth [12]: 4.05% (active)
growth [13]: 66.7%
growth [14]: 84.4%
growth [15]: 103%
growth [16]: 89%
growth [17]: 84.4%
growth [18]: 84%
growth [19]: 101%

COc1cc(NCC(O)CN(CC(C)C)C2CCCC2)c2ncccc2c1 (configuration not stated)
growth [1]: 77.6%
growth [2]: 94.3%
growth [3]: 110%
growth [4]: 86.5%
growth [5]: 89.4%
growth [6]: 73.8%
growth [7]: 70.6%
growth [8]: 66.1%
growth [9]: 89.3%
growth [10]: 97%
growth [11]: 98.4%
growth [12]: 73.2%
growth [13]: 147%
growth [14]: 66.8%
growth [15]: 82.7%
growth [16]: 92.2%
growth [17]: 99.8%
growth [18]: 85.5%
growth [19]: 95.8%

COc1ccccc1N1CCN(C(=O)c2ccc3nc(NC(=O)c4ccc(NCCc5ccccc5)c([N+](=O)[O-])c4)sc3c2)CC1
growth [1]: 81.9%
growth [2]: 87.4%
growth [3]: 91.5%
growth [4]: 82.9%
growth [5]: 86.5%
growth [6]: 81.9%
growth [7]: 80.4%
growth [8]: 91.3%
growth [9]: 110%
growth [10]: 100%
growth [11]: 68.7%
growth [12]: 86%
growth [13]: 45.6%
growth [14]: 75.7%
growth [15]: 67.6%
growth [16]: 102%
growth [17]: 99.7%
growth [18]: 72.7%
growth [19]: 64.4%

COc1cc(OC)c(/C=C/C(=O)c2ccc(Nc3ncnc4ccccc34)cc2)c(OC)c1
growth [1]: 17%
growth [2]: -17.3% (active)
growth [3]: 11.5%
growth [4]: -54.5% (active)
growth [5]: -23.1% (active)
growth [6]: -16.4% (active)
growth [7]: -51.4% (active)
growth [8]: 12.2%
growth [9]: -13.2% (active)
growth [10]: 6.02% (active)
growth [11]: -26.5% (active)
growth [12]: 4.41% (active)
growth [13]: -39.8% (active)
growth [14]: -19.9% (active)
growth [15]: -71.9% (active)
growth [16]: -47.7% (active)
growth [17]: -56.6% (active)
growth [18]: -12% (active)
growth [19]: -15.5% (active)
